# NPR1 antag – human Npr1 receptor antagonism. P16066. HEK293 hNpr1 GloSensor cGMP, ANP-stimulated luminescence. Potency, µM (doses to about 46.3 µM), without a hit: at the highest dose activity change, negative = inhibition, usual class: inhibitors. actives 1.6% (n = 76,000). AID 1347048; calls by dose curve; further: nearly all actives have a fitted effect of over 60% in size
#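 Compound pre-incubated 30 min at room temperature on GloSensor-loaded HEK293 cells stably carrying hNpr1 and the pGS-40F cGMP biosensor. Stimulation uses hNppA at 0.1 nM final; luminescence is taken at baseline and 20 min post-agonist.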
# HEK cytotox – cytotoxic compounds in HEK 293 cells | Potency, µM (top dose mostly 115 µM), without a hit: top-dose activity change, negative = cytotoxicity, usual class: inhibitors | actives 6.6% (n = 94,000) | HEK 293 viability, ATP luminescence (CellTiter-Glo), 48-72 h | AID 1345083; further: nearly all actives have a fitted effect of over 60% in size
#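 Read-out: CellTiter-Glo ATP luminescence. Cells: HEK 293, 250 cells/well. Exposure: 48 or 72 hr, 37 degree Celsius.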
# NIH3T3 tox – cytotoxic compounds in NIH 3T3 cells; NIH 3T3 viability, CellTiter-Glo ATP luminescence, 48-72 h; Potency, µM (top dose mostly 96.7 µM), for the others: at the top dose activity change, negative = cytotoxicity, hits mostly inhibitors; actives 4.3% (n = 94,000); further: nearly all actives have a fitted effect of over 55% in size
#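 Cells were seeded at 400 per well, treated with pin-transferred compound, and kept 48 or 72 hr at 37 °C before CellTiter-Glo addition and luminescence imaging of cellular ATP.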
# FLuc inh – inhibitors of firefly (Photinus pyralis) luciferase; P08659; purified P. pyralis luciferase, luminescence, biochemical; Potency, µM (highest dose often 115 µM), usual class: inhibitors; actives 2.5% (n = 76,000); further: nearly all actives have a fitted effect of over 65% in size
# Target sequence (P08659 whole entry, looked up): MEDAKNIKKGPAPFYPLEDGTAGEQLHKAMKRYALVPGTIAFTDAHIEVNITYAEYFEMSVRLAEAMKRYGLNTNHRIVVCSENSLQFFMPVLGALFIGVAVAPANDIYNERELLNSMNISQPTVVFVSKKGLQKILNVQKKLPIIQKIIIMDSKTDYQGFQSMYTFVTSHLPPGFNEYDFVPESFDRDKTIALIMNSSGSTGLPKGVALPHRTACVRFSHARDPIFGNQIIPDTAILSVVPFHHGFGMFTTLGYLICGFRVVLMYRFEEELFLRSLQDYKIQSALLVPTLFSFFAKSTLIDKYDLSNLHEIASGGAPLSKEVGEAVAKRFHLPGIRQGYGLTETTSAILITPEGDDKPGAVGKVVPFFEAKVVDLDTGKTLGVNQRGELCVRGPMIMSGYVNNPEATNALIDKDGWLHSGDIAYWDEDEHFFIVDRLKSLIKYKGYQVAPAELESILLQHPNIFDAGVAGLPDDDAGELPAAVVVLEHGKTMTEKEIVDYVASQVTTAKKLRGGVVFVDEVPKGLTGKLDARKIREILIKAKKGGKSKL
#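 Inhibitors were tested against purified firefly luciferase in a biochemical, low-substrate format (both substrates at 10uM) and luminescence measured with a CCD imager.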
# * = called active by the depositor; i = inactive; u = inconclusive; x = no result shown; [ ] = another dose, or the depositor's remark. A selection: hits, their analogues and other compounds. The true share with any hit is near 11%. Unless noted, the call rests on the fitted dose curve; in most records, active means well fitted curve in the direction sought with a large enough effect; inconclusive means small, poorly fitted or top-dose-only effect, or another doubt; inactive means no such curve, though single readings can be large; an effect the other way counts as inactive or inconclusive. On the % scale 0 is the no-effect control and ±100 the full control effect; potency means the concentration at half of the fitted maximal effect.
SMILES,NPR1 antag,HEK cytotox,NIH3T3 tox,FLuc inh
COC1CCCN(c2ncccc2-c2cc(-c3ccccc3)nc3c(C)noc23)C1 (stereo not drawn),-30%[70.6 µM],79µM*,u,i
CNC(=O)c1cc(C2CC2)nc2c1c(C1CCCN1C(=O)C(C)(C)C)nn2C (stereo not drawn),x,-23%,-3%,x
COc1ccc(Cl)cc1C(=O)N1CCCN(c2cc(-c3ccc(C)c(C)c3)[nH]n2)CC1,-20%,u,40µM*,i
Cc1cc(=O)n(CC(=O)Nc2ccc(F)cc2)c(N(C)Cc2ccccc2)n1,-18%,u,u,i
O=C(c1ccc(C(F)(F)F)cc1)N1CCC2(CC1)CNc1ccccc1[S+](=O)([O-])N2,-4%,50µM*,-12%,i
CN(C)c1ccc2ncc(Nc3ccccc3Cl)n2n1,-1%[70.6 µM],u,32µM*,i
O=C1CC(c2ccccc2)N(Cc2ccncc2)CCCN(C(=O)c2cccs2)CCN1 (stereo not drawn),6%,-15%,-16%,i
O=C(NCC1CCCCC1)c1ccc2c(c1)N(S(=O)(=O)c1ccccc1)CC2,-5%,u,40µM*,i
CCCC(O)CN1CCC(=O)N(Cc2ccccc2)Cc2cc(F)ccc21 (stereo not drawn),x,79µM*,u,x
Cc1ccc(C)c(C(=O)N2CCN(c3cc(-c4ccc(Cl)cc4)[nH]n3)CC2)c1,14µM*,25µM*,u,i
CC(=O)Nc1ccc(NC(=O)CN2C(=O)NC(c3ccc(C)cc3)C3=C2COC3=O)cc1 (stereo not drawn),-10%,-7%,-21%,u
CC1(C)[C@H]2CC[C@@H](CNC(=O)Cc3cccc(Cl)c3)[C@@H]1C2,8%[70.6 µM],100µM*,u,i
O=C(NC1CCN(c2ccnc3ccnn23)C1)c1ccccc1Cl (stereo not drawn),x,u,-34%[138 µM],x
COc1ccc(-n2c(=O)c(C(=O)NCCc3ccc(F)cc3)nc3cccnc32)cc1,x,-3%,-15%,x
O=[S+]1([O-])NCC2(CCN(Cc3ccccc3C(F)(F)F)CC2)Nc2ccccc21,6%,u,i,i
CCOc1cc(C(=O)NC2CCN(c3cc(-c4cccs4)[nH]n3)C2)cc(OCC)c1OCC (stereo not drawn),-4%,45µM*,u,i
Cc1ccccc1Oc1ncccc1CNCc1cccc(O)c1,-29%,u,-21%,i
COc1ccc(-c2nnc3ccc(N4CCCC4)nn23)nc1,3%[70.6 µM],-18%[172 µM],32µM*,i
CCOC(=O)C1(Cc2ccccc2C)CCCN(C(=O)c2cc[n+]([O-])cc2)C1 (stereo not drawn),14%,-2%,i,i
COc1ccc2[nH]c(C[C@@H]3C[C@@H](C(C)C)[C@H](CNC(=O)c4cnccn4)C=C3C)nc2n1,-22%[70.6 µM],63µM*,100µM*,i
Cc1ccc(C2=NC3(CCN(C(=O)c4ccccc4Cl)CC3)ON2)cc1,u,-25%,-26%,32µM*
Cc1noc2c(N(C)C)cc(-c3cccs3)nc12,-8%[70.6 µM],u,u,i
O=C(c1ccc(Cl)cc1)N1CCOCC2(C1)CN([S+](=O)([O-])c1ccccc1)C2,1%[70.6 µM],u,50µM*,i
Cc1noc(C)c1-c1cc2cc(CN(C)C)oc2c(NCc2cccnc2)n1,7%[70.6 µM],u,u,i
O=[S+]([O-])(NCC1CN(Cc2ccc3[nH]ccc3c2)CC12CN(c1ccccc1)C2)c1ccccc1 (stereo not drawn),3%,22µM*,22µM*,i
SMILES,NPR1 antag,HEK cytotox,NIH3T3 tox,FLuc inh
c1ccc(-c2noc(Nc3ccc4c(c3)OCCO4)n2)cc1,-29%,40µM*,u,22µM*
CN(CCc1noc(C2CC2)n1)C(=O)C1CC(=O)N(C(C)(C)C)C1 (stereo not drawn),3%,-16%,1%,i
CNc1cc(C2CC(NS(=O)(=O)c3ccc(Cl)s3)C2)nc(N)n1 (stereo not drawn),-19%,u,u,i
O=C1CC2(CCN(Cc3cccnc3)CC2)Oc2cc(Cl)ccc21,0%,u,u,25µM*
COc1ccc(CN2Cc3[nH]nc(-c4cccnc4OC)c3CC2=O)cc1,1%[70.6 µM],71µM*,u,i
Cc1ccccc1-c1ncc2c(n1)OCCN(c1ccccc1)C2=O,3%[70.6 µM],u,-34%[138 µM],20µM*
O=C(C1CN(C2CCCC2)C(=O)N1)N1CCN(Cc2ccccc2)CC1 (stereo not drawn),x,-9%[172 µM],-24%[138 µM],x
CN1CCN(CCNC(=O)c2ccc(-c3ccc(N4CCCCCC4)nc3)cc2)CC1,-17%,25µM*,14µM*,i
Cc1cc(CN2CCC(CO)(Cc3ccccc3Cl)CC2)cc(C)c1O,-8%,u,u,i
CCOc1cccc(-c2noc(-c3ncn4c3COC(c3ccc(OC)cc3)C4)n2)c1 (stereo not drawn),-3%,22µM*,22µM*,i
O=C(NCCc1ccc(F)cc1)C1CCN(Cc2ccccc2-c2ccccc2F)CC1,x,28µM*,35µM*,x
CNC(=O)c1ccc2nc(-c3cccnc3)oc2c1,x,-7%[172 µM],u,x
Cc1cc(C)c(CN2CCC(n3cc(C(C)(C)N)nn3)CC2)c(C)c1,7%,u,79µM*,i
CC(C)c1noc(CC2CCN(C(=O)Cc3ccc(F)cc3)CC2)n1,-23%,-19%,-42%,i
COCCNC(=O)c1ccc2nnc(-c3cc(C(F)(F)F)cc(C(F)(F)F)c3)n2c1,x,-18%,-29%,x
Cc1ccc(Nc2ccnc(N3CCCC(C(=O)NCc4ccc(C(F)(F)F)cc4)C3)n2)cc1 (stereo not drawn),x,-15%,-21%,x
CSc1ccc(-c2noc(-c3ncn4c3COC(c3ccc(F)cc3)C4)n2)cc1 (stereo not drawn),-4%,32µM*,25µM*,i
CNC(=O)c1cc(C2CC2)nc2c1c(C1CCN(C(=O)NC(C)C)C1)nn2C (stereo not drawn),x,i,-13%,x
COc1ccc(CN2C[C@@H](C(N)=O)[C@H](c3nc(C)no3)C2)cc1Cn1ccnc1,3%,u,-22%,i
COc1ccc(C(=O)N2CCCN(C)c3ccccc32)c(C)c1,-2%,45µM*,u,i
N#Cc1ccc(C(=O)N2CCC3(CC2)NC(=O)N(Cc2ccc(F)cc2)C3=O)cc1,u,u,u,i
O=S(=O)(c1ccc(F)cc1)N1CCC2(CC1)CC(OCC1CC1)CCO2 (stereo not drawn),17%,u,u,i
O=C(c1cc2ccccc2[nH]1)N1CCNc2cnc(Nc3ccccc3)nc2C1,u,79µM*,u,u
O=C(c1ccccc1)N1CCN(c2ccnc3ccnn23)CC1,x,-4%[172 µM],-17%[138 µM],x

# Screening results: PubChem BioAssay, National Center for Advancing Translational Sciences (NCATS)
